# Source: ChEMBL document CHEMBL3988442, “University of Dundee, Small-Polar-MMV Screening Library” (2021)
# Out of some 66,000 compounds screened, about 960 (1.5%) showed an effect of 50% or more. What follows is part of a selection rich in strong results, with near analogues and random picks from the rest.
# System: Trypanosoma brucei
# Test: Trypanosoma brucei 72 hour study
# Type: functional, organism-based
# Parameters: scale not given: in the data most compounds retested in dose-response had high values
Structure (SMILES),"Percent Effect (30 µM, 30.03 µM) [%]","Percent Effect (30.3 µM, […]) [%]"
O=C(CCNCc1cc(O)c2cc(F)ccc2n1)N1CCCC1,-42.31,
Cn1cc(CN2CCC(F)(F)C3(CCN(c4cccnc4)C3)C2)cn1.O=C(O)C(F)(F)F.O=C(O)C(F)(F)F (stereo unspecified),,3.133
Cc1cc(NC(=O)c2ccc(CN3CC[C@H](O)C3)cc2)ccc1F,,41.32
Cc1nn(C)c2ncnc(N3CCC(O)(CN4CCCC4)CC3)c12,57.4,
CN1CCN(C(=O)C2CCN(c3cccnn3)CC2)CC1,,-20.3
Cc1noc(C(C)N2CCN(CCC(=O)N3CCOCC3)CC2)n1 (stereo unspecified),-18.56,
COc1ccc(CN2CCc3nc4ccsc4c(=O)n3CC2)c(C)c1C,,7.671
Cc1nc(C)c(COc2ccc(S(=O)(=O)N(C)C)cc2)s1,-44.61,
CSCc1cc(F)ccc1CNC(=O)N1CCC(CO)CC1,-59.11,
Cc1cc(C)n(-c2nc(C(=O)NCCN3CCC(C)CC3)cs2)n1,,41.67
O=C(O)C(F)(F)F.c1cnc(N2CCO[C@H]3CN(CC4CCOC4)C[C@H]32)cn1 (stereo partly specified),,-89.28
Cc1nc[nH]c1CN1CCN(C(=O)C2(C)CC2)[C@H]2CS(=O)(=O)C[C@H]21,1.317,
CN(C)C(=O)[C@]12CCCN(CC3CC3)C[C@H]1CN(c1ccccn1)C2.O=C(O)C(F)(F)F.O=C(O)C(F)(F)F,,0.08001
COC(=O)[C@H](CCSC)NC(=O)Cc1c(C)nn(-c2ccccc2)c1C,101,
CC(NC(=O)Nc1nccs1)C(=O)NC1CCCC1 (stereo unspecified),-0.2762,
CN1CCC(NC(=O)Cc2csc(C(C)(C)C)n2)CC1,,4.768
C/N=C1/c2cc3cc(OC)ccc3n2CCN1Cc1ccccc1.Cl,62.06,
N#Cc1c(Cl)nsc1NCc1ccnc(OCC(F)(F)F)c1,-8.155,
CCOCC(=O)N1C[C@@H]2COC[C@]2(c2nc(C)no2)C1,,-76.29
Cc1nc(NC(=O)C2CCCN(C(=O)C3CC3)C2)sc1C (stereo unspecified),-11.09,
COCCNC(=O)[C@H]1CN(Cc2csc(C)n2)C[C@H]2OCC[C@@H]12.O=C(O)C(F)(F)F.O=C(O)C(F)(F)F,-11.19,
CCN(CC)CCn1c(=O)oc2ccccc21.Cl,-24.39,
CC1(C)CC(N(Cc2ccccc2)Cc2cccnc2)CC(C)(C)N1.O=C(O)CC(O)(CC(=O)O)C(=O)O,,27.73
Cn1ccc2c(C(=O)N3CCN(C(=O)C4CCCC4)CC3)cccc21,,-0.9219
Cc1ccc(-c2nc(CNS(=O)(=O)N(C)C)[nH]c2-c2ccccn2)cc1,-19.21,
CN1CCN(Cc2cnc3n2CCN(CCc2ccccc2)C3)CC1.O=C(O)C(F)(F)F.O=C(O)C(F)(F)F.O=C(O)C(F)(F)F,,-12.43

Structure (SMILES),"Percent Effect (30 µM, 30.03 µM) [%]","Percent Effect (30.3 µM, […]) [%]"
Cc1ccc(CN(CCCn2ccnc2)Cc2cnc(N(C)C)nc2)s1.O=C(O)CC(O)(CC(=O)O)C(=O)O,,-19.58
Cn1cc(CN2CCCC(CCc3ccccc3C(F)(F)F)C2)cn1 (stereo unspecified),-18.52,
Cc1cncc(C(=O)N2C[C@H]3CCC[C@@]3(COc3ccccn3)C2)c1.O=C(O)C(F)(F)F.O=C(O)C(F)(F)F,53.76,
I.c1ccc(OCCNC2=NCCCN2)cc1,-0.004482,
O=C(CC1CC1)NCc1cn2c(n1)CN(CC1CC1)CC2.O=C(O)C(F)(F)F,14.47,
COCCN1CC[C@@H]2CN(Cc3nccn3C)C[C@@H]2C1.O=C(O)C(F)(F)F.O=C(O)C(F)(F)F,27.97,
O=C(O)C(F)(F)F.O=C(c1ccc(F)cc1)N1CCC2(CC1)CC(N1CCOCC1)C2,,-59.01
O=C(Nc1cccc(CN2CCOC2=O)c1)N1CCCCCC1,-56.22,
O=C(Cn1ccc2ccccc21)Nc1cc(N2CCCC2)ncn1,,1.206
FC(F)(F)c1ccc(-c2c[nH]c([C@@H]3COCCN3)n2)cc1,11.07,
CCc1ccc(-c2cc(C(F)(F)F)nc(N3CCC(N)CC3)n2)cc1,,100.3
Cc1nc(O)cc(C2CCN(Cc3ccc(F)c(F)c3)C2)n1.O=C(O)CC(O)(CC(=O)O)C(=O)O (stereo unspecified),,13.84
Cc1cccc(CNCC2COC3(CCCC3)O2)c1C (stereo unspecified),-15.5,
Cc1ccnc(NC(=O)C2CCN(CCCc3cn[nH]c3)CC2)c1,-19.03,
Cn1cnnc1C1CCN(C(=O)c2cc(-c3ccccc3)on2)CC1,-50.55,
O=C(c1cc(=O)n(-c2ccccc2)[nH]1)N1CCOC(C(F)(F)F)C1 (stereo unspecified),25.14,
COC(=O)CN1CC(c2nc(Cc3ccccc3)no2)C1.O=C(O)C(=O)O,101,
CN1CCN(C(=O)C2CCCN(c3cccnn3)C2)CC1 (stereo unspecified),,101
Cc1occc1C(=O)N1CCn2c(COCC3CC3)cnc2C1C (stereo unspecified),51.37,
CC(CNCc1ccc(Cl)cc1)Oc1ccccn1.Cl (stereo unspecified),-4.288,
CO[C@H]1CN(C(C)C)C[C@@H]1NC(=O)Nc1ccc(C(F)(F)F)cc1,82.01,
CCOc1ccc(Cl)cc1C1CCCCN1.Cl (stereo unspecified),-10.24,
CCn1cc2c(n1)CN(Cc1ccncc1)CC2COCC1CC1.O=C(O)C(F)(F)F.O=C(O)C(F)(F)F (stereo unspecified),16.48,
COc1cccc(N2CCN(CC(O)c3ccc(C)cc3)CC2)c1 (stereo unspecified),17.53,
Cc1nc[nH]c1CN1CCC2(CC1)CC(Nc1ncccn1)CO2.O=C(O)C(F)(F)F (stereo unspecified),-22.29,
